{
  "source": "PubChem BioAssay (EPA / NIEHS)",
  "key": {"[1]": {"system": "SRY-box transcription factor 17 (SOX17) Protein Expression, Deisenroth Lab, SOX17 (gene 64321)", "test": "CCTE_Deisenroth_DEVTOX-GLR_legacy_Sox17: (Legacy) CCTE's DevTox GLR-Endo Assay Evaluation of SRY-box transcription factor 17 (SOX17) Protein Expression, Deisenroth Lab (AID 2284341; active means hit-call score of the fitted dose curve at least 0.9, where 1 is the maximum; inactive means score below 0.9)", "settings": "actives raise or lower the signal", "procedure,_shortened": "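RUES2-GLR human pluripotent cells, seeded 24 h, then differentiated 48 h in defined media with two chemical exposures 24 h apart (1 nM - 200 uM, 10 points). Sox17+ fraction from high-content fluorescence imaging; bidirectional fit versus 0.2% DMSO.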"}, "[2]": {"system": "SRY-box transcription factor 2 (SOX2) Protein Expression, Deisenroth Lab, SOX2 (gene 6657)", "test": "CCTE_Deisenroth_DEVTOX-GLR_legacy_Sox2: (Legacy) CCTE's DevTox GLR-Endo Assay Evaluation of SRY-box transcription factor 2 (SOX2) Protein Expression, Deisenroth Lab (AID 2284346; active means hit-call score of the fitted dose curve at least 0.9, where 1 is the maximum; inactive means score below 0.9)", "procedure,_shortened": "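Percent Sox2-positive cells was scored by high-content imaging of 5 fields per well. Positivity cutoff was 5x BMAD over the directed endoderm control, and the DMSO median was subtracted. Cells were RUES2-GLR, dosed twice at 24-h intervals over 48 h of differentiation (1 nM-200 uM).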"}, "[3]": {"test": "VALA_TUBIPS_Antagonist_CellCount: Viability Assessment in the VALA Sciences human iPS-derived Endothelial Tubule Formation (TUBIPS) Antagonism Assay (AID 2284335)"}, "[4]": {"test": "VALA_MIGHUV1_ScratchOnly_WoundArea: VALA Sciences human Umbilical Vein Endothelial Cell Migration (MIGHUV) Assay, Area of Scratch Wound Inhibited Recovery (AID 2284336)", "procedure,_shortened": "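Wound area remaining after 24 h recovery imaged by Hoechst nuclear fluorescence in scratched HUVEC cultures, chemicals added within 30 min of scratching across a 6-point series. Gain of signal fitted against 0.1% DMSO; cytochalasin D positive control.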"}, "[5]": {"test": "VALA_TUBHUV_Agonist_TubuleLength: VALA Sciences human Umbilical Vein Endothelial Tubule Formation (TUBHUV) Agonism Assay (AID 2284337)", "procedure,_shortened": "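Tubule length quantified by CD31 immunofluorescence imaging after fixation. HUVEC-HDF co-cultures (1:3) pre-grown 3 days with 10 ng/ml VEGF, then dosed 3 days in VEGF medium; 0.1 % DMSO vehicle baseline.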"}, "[6]": {"test": "VALA_TUBIPS_Agonist_CellCount: Viability Assessment in the VALA Sciences human iPS-derived Endothelial Tubule Formation (TUBIPS) Agonism Assay (AID 2284338)"}, "SERPINA7 (gene 6906)": {"system": "SERPINA7 (gene 6906)", "test": "CCTE_GLTED_hTBG: CCTE's human Thyroxine-binding Globulin (TBG) Inhibition Assay, Great Lakes Toxicology and Ecology Division (GLTED) Lab (AID 2284343)", "procedure,_shortened": "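Human thyroxine-binding globulin was exposed to each chemical for 2 hours, during which the ANSA probe could be displaced. Fluorescence was then measured at 380/475 nm, and loss of signal was analysed relative to DMSO.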"}, "[7]": {"test": "IUF_NPC1_cytotoxicity_72hr: Cytotoxicity Assessment at 72 hours in the Leibniz Research Institute for Environmental Medicine (IUF) Neural Progenitor Cell Proliferation Assay (NPC1) (AID 2284332);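 further: rising LDH signal means more cytotoxicity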", "procedure,_shortened": "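Membrane-integrity loss is scored from LDH released into the medium, detected as resorufin fluorescence, with activity fitted upward relative to baseline. Test material stays on human fetal-derived progenitor spheres for 72 h.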"}, "[8]": {"test": "CCTE_Mundy_HCI_iCellGluta_NOG_NeuronCount: CCTE's Neurite Outgrowth Assay in iCellGluta cells for Neuron Count, Mundy Lab (AID 2284340);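 further: cells fixed about 48 h after compound addition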", "procedure,_shortened": "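Neuron count read by automated high-content imaging of Hoechst 33342 and betaIII-tubulin/Alexa Fluor-488 labelling in human iPSC glutamatergic neurons. Activity fitted relative to DMSO.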"}, "[9]": {"test": "CCTE_Mundy_HCI_iCellGluta_NOG_NeuriteCount: CCTE's Neurite Outgrowth Assay in iCellGluta cells for Neurite Count, Mundy Lab (AID 2284342);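 further: chemical exposure about 48 hours starting 2 hours after plating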"}},
  "note": "Inconclusive results are not listed. Activity calls are given as the source filed them. How the source made its calls, unless noted: active means hit-call score of the fitted dose curve at least 0.9, where 1 is the maximum; inconclusive means response in the unintended direction; inactive means score below 0.9.",
  "data": [
    {"smiles": "COc1cccc2c1C(=O)c1c(O)c3c(c(O)c1C2=O)C[C@@](O)(C(=O)CO)C[C@@H]3O[C@H]1C[C@H](N)[C@H](O)[C@H](C)O1", "values": [
      {"measurement": "AC50", "setting": "[1]", "result": "4.93 µM (active)"},
      {"measurement": "AC50", "setting": "[2]", "result": "0.107 µM (active)"}
    ]},
    {"smiles": "Oc1ccc2ccccc2c1N=Nc1ccccc1", "values": [
      {"measurement": "outcome", "setting": "[3]", "result": "inactive"},
      {"measurement": "outcome", "setting": "[4]", "result": "inactive"},
      {"measurement": "outcome", "setting": "[5]", "result": "inactive"},
      {"measurement": "AC50", "setting": "[6]", "result": "31.9 µM (active)"},
      {"measurement": "AC50", "setting": "SERPINA7 (gene 6906)", "result": "22.2 µM (active)"}
    ]},
    {"smiles": "Nc1ccc(S(=O)(=O)c2ccc(N)cc2)cc1", "values": [
      {"measurement": "AC50", "setting": "SERPINA7 (gene 6906)", "result": "50 µM (active)"}
    ]},
    {"smiles": "COc1cc(S(=O)(=O)O)c(C)cc1N=Nc1c(O)ccc2cc(S(=O)(=O)O)ccc12", "values": [
      {"measurement": "AC50", "setting": "SERPINA7 (gene 6906)", "result": "35 µM (active)"}
    ]},
    {"smiles": "CC1=C(/C=C/C(C)=C/C=C/C(C)=C/CO)C(C)(C)CCC1", "values": [
      {"measurement": "AC50", "setting": "[1]", "result": "33.5 µM (active)"},
      {"measurement": "AC50", "setting": "[2]", "result": "55.7 µM (active)"}
    ]},
    {"smiles": "COC(=O)c1ccc(O)cc1", "values": [
      {"measurement": "outcome", "setting": "[3]", "result": "inactive"},
      {"measurement": "outcome", "setting": "[6]", "result": "inactive"}
    ]},
    {"smiles": "CC(=O)Oc1ccccc1C(=O)O", "values": [
      {"measurement": "outcome", "setting": "[7]", "result": "inactive"},
      {"measurement": "outcome", "setting": "[8]", "result": "inactive"},
      {"measurement": "outcome", "setting": "[1]", "result": "inactive"},
      {"measurement": "outcome", "setting": "[9]", "result": "inactive"},
      {"measurement": "AC50", "setting": "SERPINA7 (gene 6906)", "result": "22.8 µM (active)"},
      {"measurement": "outcome", "setting": "[2]", "result": "inactive"}
    ]},
    {"smiles": "CCCc1cc(=O)[nH]c(=S)[nH]1", "values": [
      {"measurement": "outcome", "setting": "[4]", "result": "inactive"},
      {"measurement": "outcome", "setting": "[5]", "result": "inactive"},
      {"measurement": "outcome", "setting": "[6]", "result": "inactive"},
      {"measurement": "outcome", "setting": "[1]", "result": "inactive"},
      {"measurement": "outcome", "setting": "[2]", "result": "inactive"}
    ]},
    {"smiles": "OC[C@@H](O)[C@@H](O)[C@H](O)[C@H](O)CO", "values": [
      {"measurement": "outcome", "setting": "[7]", "result": "inactive"},
      {"measurement": "outcome", "setting": "[3]", "result": "inactive"},
      {"measurement": "outcome", "setting": "[5]", "result": "inactive"},
      {"measurement": "outcome", "setting": "[6]", "result": "inactive"},
      {"measurement": "outcome", "setting": "[9]", "result": "inactive"}
    ]},
    {"smiles": "CCCCC(CC)COC(=O)CC(C(=O)OCC(CC)CCCC)S(=O)(=O)O", "note": "(configuration not stated)", "values": [
      {"measurement": "outcome", "setting": "[3]", "result": "inactive"},
      {"measurement": "AC50", "setting": "[4]", "result": "74.5 µM (active)"},
      {"measurement": "AC50", "setting": "[5]", "result": "14.9 µM (active)"},
      {"measurement": "AC50", "setting": "[6]", "result": "77.8 µM (active)"},
      {"measurement": "AC50", "setting": "SERPINA7 (gene 6906)", "result": "1.95 µM (active)"}
    ]},
    {"smiles": "COc1ccc2c(c1)c(CC(=O)O)c(C)n2C(=O)c1ccc(Cl)cc1", "values": [
      {"measurement": "AC50", "setting": "[1]", "result": "15.5 µM (active)"},
      {"measurement": "AC50", "setting": "SERPINA7 (gene 6906)", "result": "1.71 µM (active)"},
      {"measurement": "AC50", "setting": "[2]", "result": "17 µM (active)"}
    ]},
    {"smiles": "Cc1cc(NC(=O)C(=O)O)cc(C)c1Oc1ccc(O)c2c1CCC2", "values": [
      {"measurement": "outcome", "setting": "[4]", "result": "inactive"},
      {"measurement": "outcome", "setting": "[6]", "result": "inactive"},
      {"measurement": "AC50", "setting": "SERPINA7 (gene 6906)", "result": "0.667 µM (active)"}
    ]},
    {"smiles": "O=c1c(O)c(-c2ccc(O)c(O)c2)oc2cc(O)cc(O)c12", "values": [
      {"measurement": "outcome", "setting": "[3]", "result": "inactive"},
      {"measurement": "outcome", "setting": "[4]", "result": "inactive"},
      {"measurement": "outcome", "setting": "[5]", "result": "inactive"}
    ]},
    {"smiles": "Cc1ccc(C)c(O)c1C", "values": [
      {"measurement": "AC50", "setting": "SERPINA7 (gene 6906)", "result": "33.1 µM (active)"}
    ]},
    {"smiles": "C=CCOC(=O)c1ccccc1C(=O)OCC=C", "values": [
      {"measurement": "AC50", "setting": "SERPINA7 (gene 6906)", "result": "19.5 µM (active)"}
    ]},
    {"smiles": "CCOC(=O)C(C)(C)Oc1ccc(Cl)cc1", "values": [
      {"measurement": "AC50", "setting": "SERPINA7 (gene 6906)", "result": "24.9 µM (active)"}
    ]},
    {"smiles": "C[Si]1(C)O[Si](C)(C)O[Si](C)(C)O[Si](C)(C)O1", "values": [
      {"measurement": "outcome", "setting": "[7]", "result": "inactive"},
      {"measurement": "outcome", "setting": "[8]", "result": "inactive"},
      {"measurement": "outcome", "setting": "[9]", "result": "inactive"}
    ]},
    {"smiles": "O=c1[nH]cc(F)c(=O)[nH]1", "values": [
      {"measurement": "AC50", "setting": "[1]", "result": "8.47 µM (active)"},
      {"measurement": "AC50", "setting": "[2]", "result": "22 µM (active)"}
    ]},
    {"smiles": "Cc1cccc(Nc2cc(Cl)nc(SCC(=O)O)n2)c1C", "values": [
      {"measurement": "AC50", "setting": "SERPINA7 (gene 6906)", "result": "22 µM (active)"}
    ]}
  ]
}
